# The list is not random: actives were taken first. Their share in the collection is about 2.4%.
# IkB signaling – inhibitors of IkB signaling in ABC-DLBCL cells | ABC-DLBCL IkBa-CBG/CBR dual luciferase ratio, 4 h; response scale: scaled: untreated 0%, proteasome inhibitor 100% | Potency, µM (series often up to 57.1 µM), for inactives: at the highest dose IkBa stabilization activation | 110,000 tested, 0.04% active | AID 445; active means well fitted curve in the direction sought with a large enough effect in the signal ratio, not every such curve was filed as active; inconclusive means small, poorly fitted or top-dose-only effect, or a change in a side signal; the % refers to the signal ratio;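 further: the direction sought is a rising ratio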
#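 Luminescence ratio of IκBα-fused green versus native red beetle luciferase in OCI-Ly3 cells, 4 h post-doxycycline with compound; red signal alone, scaled from basal (0%) to zero light (-100%), flagged nonspecific or cytotoxic effects.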
# Imprint erasure – genomic imprint erasure induction; mouse ES Peg3-LacZ reporter, beta-gal luminescence, 40 h; Potency, µM (series often up to 60.7 µM), without a hit: at the top dose activity change, positive = activation, most hits filed as activators; 110,000 tested, 0.02% active
#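 Readout: BetaGlo luminescence (5 min, room temp) for LacZ from the normally silent maternal Peg3 allele in female Peg3LacZ-Neo ES cells. Cells 300/well, 40 h, 37C, 5% CO2. Data normalized per plate to negative controls.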
# p53ts 32C tox – kills p53ts cells at the permissive temperature; H1299-p53A138V at 32C, ATP luminescence viability, 24 h; 130,000 tested, 0.93% active; Potency, µM (titrated, usually from 46.1 µM), for inactives: at the highest dose activity change, negative = cytotoxicity, usual class: cytotoxic;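 further: 0% = DMSO and -100% = full killing by reference compound; nearly all actives have a fitted effect of over 55% in size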
#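 Cells: H1299 p53ts (A138V), 600/well, pre-incubated 16–30 h at 37C. Cpd up to 46 uM, 24 h, 32C. Readout: ATPlite luminescence, 20 min RT. Normalization: DMSO vs tamoxifen 100 uM. AC50 by Hill equation.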
# FLuc inh – firefly luciferase inhibition | purified firefly luciferase, luminescence, 8 min | AID 411 | 72,000 tested, 2.2% active | Potency, µM (doses to about 57.1 µM), inactives show top-dose activity change, negative = inhibition, actives largely listed as inhibitors; further: on the % scale 0 is the no-effect control and ±100 the full control effect; nearly all actives have a fitted effect of over 40% in size
# Target sequence (P08659 whole entry, looked up): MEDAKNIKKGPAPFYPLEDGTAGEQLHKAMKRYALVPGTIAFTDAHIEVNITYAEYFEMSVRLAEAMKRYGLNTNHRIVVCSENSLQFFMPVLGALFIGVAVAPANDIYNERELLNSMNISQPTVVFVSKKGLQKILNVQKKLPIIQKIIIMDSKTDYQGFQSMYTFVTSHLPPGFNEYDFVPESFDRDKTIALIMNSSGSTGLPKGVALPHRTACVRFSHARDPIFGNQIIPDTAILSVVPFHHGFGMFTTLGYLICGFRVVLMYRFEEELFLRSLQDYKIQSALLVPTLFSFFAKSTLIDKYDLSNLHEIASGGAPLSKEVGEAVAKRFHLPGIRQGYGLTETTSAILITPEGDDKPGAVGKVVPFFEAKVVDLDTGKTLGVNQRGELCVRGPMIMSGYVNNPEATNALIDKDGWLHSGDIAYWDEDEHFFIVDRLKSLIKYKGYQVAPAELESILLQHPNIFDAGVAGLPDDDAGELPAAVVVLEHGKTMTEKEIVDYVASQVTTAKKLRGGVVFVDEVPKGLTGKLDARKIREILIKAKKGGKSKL
#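 Titration-based qHTS; buffer 50 mM imidazole pH 7.2, 50 mM KCl, 7 mM MgCl2, 10 uM ATP, 0.01% Tween 20, 0.05% BSA; luciferase/luciferin detector mix added after compound; 8 min, ambient; luminescence.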
# p53ts 39C kill – kills p53ts cells at the nonpermissive temperature. H1299-p53A138V viability at 39C, ATP luminescence, 24 h. Potency, µM (top dose mostly 46.1 µM), without a hit: top-dose activity change, negative = cell killing, most hits filed as cytotoxic. 130,000 tested, 1.5% active; further: on the % scale 0 is the no-effect control and ±100 the full control effect; nearly all actives have a fitted effect of over 55% in size
# An asterisk follows results filed as active; ? = inconclusive; nt = not tested or not shown; [ ] = another dose, or the depositor's remark. Unless noted, the call rests on the fitted dose curve; in most records, active means well fitted curve in the direction sought with a large enough effect; inconclusive means small, poorly fitted or top-dose-only effect, or another doubt; inactive means no such curve, though single readings can be large; an effect the other way counts as inactive or inconclusive. Potency means the concentration at half of the fitted maximal effect.
SMILES,IkB signaling,Imprint erasure,p53ts 32C tox,FLuc inh,p53ts 39C kill
O=S(=O)(Nc1cccnc1)c1cccc2cccnc12,-0.6%,-12.7%,4.8%,-0.9%,4.4%
Cc1ccccc1C(=O)Nc1cccc(OCc2cc(=O)n3c4c(sc3n2)CCCC4)c1,?,-10.2%[10.9 µM],1.3%,nt,-14.5%
CCOC(=O)c1c(-c2ccccc2)oc2ccc(NS(=O)(=O)c3ccccc3)cc12,?,-26.5%[10.9 µM],42.7%,nt,15.8µM*
Cc1ccc(C(=O)Nc2ccc3c(c2)OCO3)o1,0.0%,-84.5%,10µM*,12.6µM*,?
O=C(CCC1CCCC1)Nc1ccc(OCC(=O)N2CCOCC2)cc1,nt,nt,7.94µM*,nt,?
CCOc1cccc2cc(-c3nc4ccc(C(=O)O)cc4[nH]3)c(=O)oc12,?,-77.4%[10.9 µM],?,nt,15.8µM*
Cc1ccc(NC(=O)Cn2c(=O)nc(-c3ccccc3F)c3cc(Cl)ccc32)c(Br)c1,0.0%,-6.5%[10.9 µM],4.9%,nt,-1.2%
COc1ccc(-c2cc(-c3ccccc3O)[nH]n2)cc1OC,?,-47.4%,-29.1%,3.98µM*,-19.3%
Nc1c(C(=O)Nc2ccc(C(=O)O)cc2)sc2nc3c(cc12)CCCC3,?,-10.4%[10.9 µM],?,nt,?
COc1cccc(-c2nc(-c3ccccc3)no2)c1,?,-54.8%,?,10µM*,-19.5%
O=c1/c(=C/c2ccccn2)sc2nc3ccccc3n12,?,7.2%,10µM*,0.251µM*,?
Cn1nnc(NC(=O)c2ccc3ccccc3c2)n1,nt,nt,?,nt,-18.7%
Cc1cc(C)c2oc(-c3cccc(NC(=O)c4ccc(Br)o4)c3)nc2c1,?,-7.4%[10.9 µM],-9.1%,nt,-1.7%
O=C(Nc1ccccc1Cl)N1CCC2(CC1)Oc1ccccc1C(=O)N2Cc1ccc(F)cc1,?,-12.7%[10.9 µM],4.7%,nt,-12.4%
CCn1nc(NC(=O)c2cccnc2)c2cc3ccccc3nc21,nt,nt,nt,-1.7%[25.5 µM],nt
COc1ccc(C2=C(N)c3ccccc3C2=O)cc1,0.0%,-59.8%,?,12.6µM*,?
CN1CCN(Cc2cc(COCc3ccccc3)c3cccnc3c2O)CC1,6.4%,-24.2%,-28.9%,6.5%,5.01µM*
CCC1CCCCN1CCCNC(=O)c1cc2c(=O)n(CC)c3ccccc3c2s1 (stereo not given),-0.1%,-12.2%[10.9 µM],5.8%,nt,-16.0%
COc1ccc(C(=O)Nc2nc(C)c(C(=O)N(C)C)s2)cc1OC,0.2%,-46.4%,12.6µM*,-22.8%,-20.0%
CC(=O)c1cccc(NC(=O)c2cc(-c3ccc4c(c3)OCCO4)on2)c1,?,-8.4%[10.9 µM],1.26µM*,nt,2.51µM*
COc1ccc(C2C(=O)c3ccccc3C2=O)c(OC)c1,-0.1%,4.3%,7.3%,3.8%,-11.0%
O=C(COc1ccccc1[N+](=O)[O-])N1CCC(c2nc3ccccc3o2)CC1,?,18.7%[10.9 µM],-5.1%,nt,12.4%
Cc1ccc(Cl)cc1NC(=O)Nc1nnc(N2CCCC(C)C2)s1 (stereo not given),?,-8.9%[10.9 µM],2.6%,nt,-2.3%
COc1ccc(CNC(=O)c2cnc(N3CCCC3)nc2C)cc1,0.1%,-10.5%[10.9 µM],-8.1%,nt,-9.1%
Cc1c(-c2cccc(NC(=O)Nc3ccccc3)c2)nc2ncccn12,?,-7.5%[10.9 µM],-3.1%,nt,-23.6%
SMILES,IkB signaling,Imprint erasure,p53ts 32C tox,FLuc inh,p53ts 39C kill
c1ccc2c(c1)Cc1cc3ccccc3nc1-2,nt,-88.7%,7.94µM*,nt,12.6µM*
CCOC(=O)N1CCN(C(=O)CSc2nnc(-c3ccc(C(C)(C)C)cc3)o2)CC1,0.8%,-19.8%,?,1.26µM*,?
CCCCCCCCNC(C)C(O)c1ccc(SC(C)C)cc1 (stereo not given),nt,-48.5%,?,2.6%[25.5 µM],20µM*
COc1cc(-c2nnn(CC(=O)NC3CCS(=O)(=O)C3)n2)ccc1OCc1ccccc1 (stereo not given),?,-14.3%,-19.2%,12.6µM*,?
COc1ccc(/C=C/C(=O)Nc2ccc3nc(N4CCC(C)CC4)cc(C)c3c2)cc1OC,?,-35.1%[10.9 µM],-5.3%,nt,-10.6%
CCC(C(=O)Nc1nccs1)c1ccccc1 (stereo not given),2.9%,-3.1%,-0.9%,-2.9%,5.8%
CC1CCCN(CCCNC(=O)c2ccc3c(c2)N(Cc2cccc(Cl)c2)C(=O)c2ccccc2S3(=O)=O)C1 (stereo not given),-0.3%,-17.0%[10.9 µM],3.3%,nt,12.6µM*
Cn1cnc2cc(OC(=O)c3ccccc3)ccc21,4.0%,5.1%,2.8%,15.8µM*,2.1%
CCOc1ccc(-c2oc3cc(Cl)ccc3c(=O)c2O)cc1OC,-4.9%,6.1%[10.9 µM],-15.2%,nt,7.94µM*
CN(C)c1ccc(NC(=O)Cn2cc(S(=O)(=O)Cc3ccccc3Cl)c3ccccc32)cc1,nt,nt,-5.8%,nt,nt
O=c1c(CCc2ccccc2)nc2cnc(N3CCNCC3)nc2n1CCc1ccccc1,-1.9%[11.4 µM],nt,12.6µM*,-0.2%[11.4 µM],10µM*
O=C(NCCCn1ccnc1)c1cn(-c2ccccc2)nc1-c1ccc(F)cc1,1.0%,-8.1%,-18.6%,12.6µM*,-19.7%
Nc1ccc2nc(-c3ccc(O)cc3)sc2c1,?,-79.1%[10.9 µM],0.631µM*,nt,0.631µM*
COc1ccc(-c2c(O)c3c(OC)c4c(cc3oc2=O)OC(C)(C)CC4)cc1,nt,4.8%,?,nt,-28.1%
Cc1ccc(S(=O)(=O)c2c(C)nn(C(C)(C)C)c2OC(=O)c2cccs2)cc1,3.2%,-29.9%,?,0.2%,15.8µM*
Cc1ccc(O)c(NC(=O)c2cc(-c3ccc4c(c3)OCO4)on2)c1,?,-43.3%[10.9 µM],?,nt,?
CCc1nnc(SCC(=O)N(C)c2ccccc2)c2cc3sccc3n12,?,-8.9%[10.9 µM],-1.0%,nt,25.1µM*
O=C(NCc1cccc(F)c1)c1ccc(NC(=O)c2nsc3ccccc23)cc1,?,7.3%[10.9 µM],11.2µM*,nt,10µM*
CCOc1ccc2ncc3c(-c4ccccc4)nn(CC(=O)Nc4cccc(F)c4)c3c2c1,-0.7%,-3.5%[10.9 µM],1.9%,nt,12.9%
